Compound activity as filed in PubChem BioAssay.
Compounds with a hit are over-represented: about 6% of the library has one in this group of screens.
Chronic BCR inh: chronic active BCR signaling inhibition; Potency, µM (top dose mostly 46.1 µM), most hits filed as inhibitors; 0.05% of 340,000 active; ABC-DLBCL IkBa-CBG/CBR reporter, luminescence ratio, 4 h; active = well fitted inhibition curve with a large enough effect in the signal ratio, with a control signal flat, not every such curve was filed as active; inconclusive = small, poorly fitted or top-dose-only effect, or effect the other way, or a change in a side signal; the % refers to the signal ratio
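TMD8 ABC-DLBCL cells carrying doxycycline-inducible green luciferase fused to IkappaBalpha plus unfused red luciferase were exposed to compounds (up to 46 uM) for 4 hrs at 37C. Activity came from the overlap-corrected green/red luminescence ratio.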
D1 ag: agonists of human D1 dopamine receptor | P21728 | HEK293 T-REx D1 cells, calcium flux, agonist mode | 1% of 360,000 active | activation, % at 2 µM | AID 504660; in the data active = activation above about 30%
Target sequence (P21728 whole entry, looked up): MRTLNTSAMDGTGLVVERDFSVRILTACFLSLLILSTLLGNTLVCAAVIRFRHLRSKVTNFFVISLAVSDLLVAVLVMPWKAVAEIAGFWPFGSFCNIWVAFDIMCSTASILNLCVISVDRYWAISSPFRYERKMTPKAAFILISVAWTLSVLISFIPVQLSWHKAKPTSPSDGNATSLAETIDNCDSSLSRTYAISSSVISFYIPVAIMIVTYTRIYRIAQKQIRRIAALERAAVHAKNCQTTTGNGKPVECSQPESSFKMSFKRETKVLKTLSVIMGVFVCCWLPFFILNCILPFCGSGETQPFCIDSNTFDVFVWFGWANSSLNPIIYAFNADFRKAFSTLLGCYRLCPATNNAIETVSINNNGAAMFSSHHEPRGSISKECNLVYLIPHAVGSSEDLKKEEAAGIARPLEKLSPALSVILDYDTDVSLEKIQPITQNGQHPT
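Tetracycline-induced HEK293 TREx D1 cells, force-coupled to calcium signalling, were dye-loaded with a no-wash calcium kit. Compound was pin-added after a 10 s baseline. Fluorescence was read kinetically at 1 cycle/s for 180 s, with calcium rises flagged as agonism.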
D1 antag: blocks dopamine activation of the human D1 receptor. 3.2% of 360,000 active. activity change, negative = inhibition, % at 10 µM. P21728. HEK293 TREx D1 cells, calcium flux, dopamine EC80; active compounds read low; in the data active = activity change below about -30%
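Compound effects on dopamine-evoked calcium signalling were measured in tetracycline-induced HEK293 Trex D1 cells. Dopamine at EC80 followed a 180 s compound pre-read, and fluorescence was tracked kinetically for 180 s more.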
D1 PAM: enhances dopamine response at the human D1 receptor | HEK293 TREx D1 cells, calcium flux, dopamine EC20 potentiation | P21728 | 0.036% of 360,000 active | potentiation, % at 10 µM; in the data active = potentiation above about 30%
DRD3 agonist: activates the human D3 dopamine receptor | AID 652048 | max activation, % | P35462 | 0.58% of 410,000 active | D3R DiscoveRx beta-arrestin cells, luminescence, 90 min; in the data active = max activation above about 30%
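Agonist mode: compounds and dopamine controls were applied to plated cells for 90 min at 37 degrees C after an overnight attachment at 1500 cells/well. Luminescent read-out followed 30 - 60 minutes at room temperature with DiscoveRx detection reagent.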
DRD3 antagonist: antagonists of human D3 dopamine receptor; AID 652054; P35462; 2.5% of 360,000 active; max response, negative = inhibition, %; D3R cells, DiscoveRx beta-arrestin luminescence, antagonist mode; active compounds read low; in the data active = max response below about -50%; inconclusive = no clear call, values can overlap the other calls
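Cells expressing the human receptor were seeded at 1500 cells/well, incubated overnight at 37 degrees C in 5% CO2, then exposed to library compounds with dopamine controls for 90 minutes at 37 degrees C before luminescent detection.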
Each line names hits and unclear results; the compound was inactive in the other large screens; ! = repeats disagree.

COc1cccc(OC)c1OCC(C)CNCC1CCCO1 (stereo not given)	DRD3 antagonist -67
Cc1cc(NC(=O)COC(=O)CCCOc2ccc(Cl)cc2C)no1	D1 antag -30
Cc1nc2ccccc2c(=O)n1/N=C/c1ccc([N+](=O)[O-])o1	Chronic BCR inh inconclusive (no result: DRD3 agonist, DRD3 antagonist)
CCc1cnc2c(c1SCC(=O)NCc1ccc(C)cc1)c(=O)n(C)c(=O)n2C	Chronic BCR inh inconclusive (no result: D1 antag, DRD3 antagonist)
Cc1ccc(N(Cc2cccs2)C(=O)c2ccccc2Cl)cc1	none (no result: Chronic BCR inh, DRD3 antagonist)
Cc1ccc2c(c1)c(C1=c3ccccc3=NC1=O)c(O)n2C	Chronic BCR inh inconclusive, DRD3 antagonist -80.1
Cc1ccc(NC(=O)CCNS(=O)(=O)c2cccc3nonc23)cc1Cl	D1 antag -32!
Cc1cccc(NC(=S)NC2CCSc3ccccc32)c1 (stereo not given)	D1 antag -33
CCC(=O)N1c2ccccc2CC1C(=O)NCCCN1CCN(c2ccccc2)CC1 (stereo not given)	none (no result: Chronic BCR inh, DRD3 antagonist)
CCC(CC)C(=O)Nc1cccc(/C(C)=N/NC(=O)c2ccccc2Cl)c1	Chronic BCR inh inconclusive
O=C(/C=C/c1ccccc1)NC(NC(=S)Nc1cc(Cl)ccc1Cl)C(Cl)(Cl)Cl (stereo not given)	Chronic BCR inh inconclusive, D1 antag -36.7, DRD3 antagonist inconclusive
Cc1ccsc1C(=O)N/N=C/C=C/c1ccccc1[N+](=O)[O-]	Chronic BCR inh inconclusive, DRD3 antagonist -85
Cc1ccc(CSCCNS(=O)(=O)c2ccc([N+](=O)[O-])cc2)cc1	none
Cc1csc(NC(=O)c2cc3c(s2)CCCC3)n1	Chronic BCR inh inconclusive, D1 antag -44
CC(C)c1cc(=O)oc2c3c4c(cc12)CCCN4CCC3	Chronic BCR inh inconclusive, D1 ag 30
CCc1ccccc1NC(=O)C(=O)NCCc1sc(-c2cccc(C)c2)nc1C	none (no result: Chronic BCR inh, DRD3 antagonist)
C=CCc1ccc(OCCCCNC2CCCC2)c(OC)c1	DRD3 antagonist -69
CC(C)(C)C(C(=O)NCc1ccccc1)N1CCN(CCN2CCOCC2)CC1 (stereo not given)	DRD3 antagonist -64.0 (no result: Chronic BCR inh, D1 ag, D1 antag, D1 PAM)
COc1cc(CNCCN2CCOCC2)ccc1OCc1ccc(Cl)cc1	none
O=C(Nc1ccc(F)cc1)C(CCc1ccccc1)N1CCN(Cc2c(F)cccc2Cl)CC1 (stereo not given)	none (no result: Chronic BCR inh, D1 ag, D1 antag, D1 PAM)
CCOC(=O)C(C)NC(=O)c1cc2c(=O)[nH]c3ccc(C)cc3c2s1 (stereo not given)	none (no result: Chronic BCR inh, DRD3 antagonist)
O=C(COc1ccccc1[N+](=O)[O-])N(C1CCCCC1)C1CCS(=O)(=O)C1 (stereo not given)	Chronic BCR inh inconclusive
COC(=O)c1ccc2c(=O)n(CCCCCC(=O)N3CCN(c4ccc(Cl)cc4)CC3)c(=O)[nH]c2c1	none (no result: DRD3 antagonist)
CC(=O)Nc1cccc(NC(=O)CSc2cn(CC(=O)N(C(C)C)C(C)C)c3ccccc23)c1	none (no result: Chronic BCR inh, DRD3 antagonist)
Cc1ccccc1CS(=O)(=O)CCC(=O)NCCN1CCN(c2cccc(Cl)c2)CC1	D1 antag -32, DRD3 antagonist -54
CCCCN(CC)CCCNC(=O)c1ccc2c(c1)N(Cc1ccc(C)cc1)C(=O)c1ccccc1S2	Chronic BCR inh inconclusive, D1 ag 51, D1 antag -33 (no result: DRD3 antagonist)
Cc1ccc(-n2c3c(cc(C(=O)Nc4ccccc4C(N)=O)c2=O)C(=O)CC(C)(C)C3)cc1	none (no result: Chronic BCR inh, DRD3 antagonist)
NC(=Nc1ccc(Cl)cc1)c1ccccc1	D1 ag 71, D1 antag -53
CN(CCN1CCc2ccccc2C1)Cc1nc(-c2ccc3c(c2)OCO3)no1	DRD3 antagonist -70
Cn1nnnc1SCCCNCc1cc(Cl)ccc1OCc1ccccc1	D1 ag 40.1 (no result: Chronic BCR inh, DRD3 antagonist)
CCN1CCN(Cc2c(O)ccc3oc(C)c(C(=O)Nc4cccc(C(F)(F)F)c4)c23)CC1	D1 ag 50.3 (no result: Chronic BCR inh, DRD3 antagonist)
COc1ccc(NC(=O)c2cc3c(-c4ccccc4F)nn(C)c3s2)c(OC)c1	DRD3 agonist 41 (no result: Chronic BCR inh, DRD3 antagonist)
CCCCCC(=O)N(O)C1CC(=O)N(c2ccccc2)C1=O (stereo not given)	Chronic BCR inh inconclusive, DRD3 antagonist -85.9
O=c1/c(=C/c2ccco2)sc2n1CN(c1cccc(Br)c1)CN=2	Chronic BCR inh inconclusive, DRD3 antagonist -61
COc1ccc(C2(C)NC(=O)N(CC(=O)c3cc(C)n(C4CC4)c3C)C2=O)cc1 (stereo not given)	Chronic BCR inh inconclusive, D1 ag 64.1
CCN(C(=O)Cn1nc(Cc2ccncc2)c2ccccc2c1=O)c1ccc(OC)cc1	none (no result: Chronic BCR inh, DRD3 antagonist)
CC(C)NCCOc1cccc(Br)c1	DRD3 antagonist -74.8
Oc1ccc(C[C@H]2CNCCN2CCc2cc(C(F)(F)F)cc(C(F)(F)F)c2)cc1	Chronic BCR inh inconclusive
CC1CCCCN1Cc1c(C#N)c2ccccc2n1C (stereo not given)	DRD3 antagonist -65.9 (no result: Chronic BCR inh)
Cc1nnsc1NC(=O)OCc1ccc(Cl)cc1Cl	D1 antag -32.6
CC(C)c1ccc(S(=O)(=O)N2CCN(CCC(=O)Nc3ccc(N(C)C)cc3)CC2)cc1	Chronic BCR inh inconclusive, D1 antag -81
CC(C)n1cc(CN2CCC(n3nccc3NC(=O)CCCc3ccccc3)CC2)cn1	DRD3 antagonist -69
COc1ccc(S(=O)(=O)N2CCN(Cc3nc4ccc(C)cc4o3)CC2)cc1	none (no result: Chronic BCR inh, DRD3 antagonist)
O=C(Nc1ccccc1C(=O)O)c1cccc(C(=O)Nc2ccccc2C(=O)O)c1	Chronic BCR inh inconclusive, DRD3 agonist 30
Cc1ccc(C2=Nc3ccccc3N(CC(=O)Nc3cccc(F)c3)C(=O)C2)cc1C	none (no result: Chronic BCR inh, DRD3 antagonist)
CC1CN(C(=O)COC(=O)c2nn(-c3ccccc3)c(=O)c3ccccc23)CC(C)O1 (stereo not given)	none
CCOC(=O)Cn1nc(C)n(-c2ccc(Cl)cc2)c1=O	none (no result: D1 antag)
CCOC(=O)CCn1nc(-c2ccc(C)cc2)c2ccccc2c1=O	D1 antag -49!
Cc1cc2c(s1)c1cnn(Cc3c(F)c(F)c(C(F)(F)F)c(F)c3F)c(=O)c1n2C	none (no result: Chronic BCR inh, DRD3 agonist, DRD3 antagonist)
COc1ccc(N2CC3=C(C2=O)C(c2ccc(Br)cc2)NC(=O)N3C)cc1 (stereo not given)	none (no result: Chronic BCR inh, DRD3 antagonist)
CCOC(=O)C1C(=O)CC(C)(O)C(C(=O)OCC)C1c1ccc(F)cc1 (stereo not given)	none
Nc1ncc(S(=O)(=O)N2CCN(c3ccccc3)CC2)cn1	none (no result: Chronic BCR inh, DRD3 antagonist)
CCCCn1nnnc1C(c1cccs1)N1CCN(C/C=C/c2ccccc2)CC1 (stereo not given)	DRD3 antagonist inconclusive (no result: Chronic BCR inh, D1 ag, D1 antag, D1 PAM)
O=C(NC1CC2CCCC(C1)N2Cc1ccccc1)c1cccc(F)c1 (stereo not given)	DRD3 antagonist -106
CCn1c(COc2ccccc2C)nnc1SCC(=O)Nc1ccc2c(c1)OCCO2	none
